Seven compounds from PubChem BioAssay (NCATS) can be followed below.

Experiment in all cases: qHTS profiling for inhibitors of Plasmodium falciparum proliferation (AID 504749); note: nearly all actives have a fitted effect of over 60% in size
Common to all, as to conditions: P. falciparum in erythrocytes, SYBR Green DNA, 72 h; series mostly up to 28.7 µM

One assay relates to CP269. The method, boiled down:
(§1)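 Readout was DNA-dye fluorescence from lysed cultures, ex 485/em 535 nm. Parasitized red cells had grown 72 h with compound; data scaled between 0.29 uM artemisinin and DMSO wells and corrected using vehicle-only plates.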

For the next assay, the system named is CP286. The procedure, abridged: as §1
The test system of a further assay is CP297. The method, boiled down: as §1
The test system of a further assay is CP305. The procedure, abridged: as §1
For the next assay, the system named is CP315. The procedure, abridged:
as §1

Another assay has as its system CP325. The method, boiled down: as §1
In the next assay the test system is CP329. The method, boiled down:
as §1

The subject of another assay is CP335. The procedure, abridged: as §1
Another assay concerns DFO2036. The procedure, abridged: as §1
Another assay concerns DIV14. The method, boiled down:
as §1

In another assay the test system is DIV17. The procedure, abridged:
as §1

For another assay, the system named is DIV30. The method, boiled down: as §1
A further assay has as its system Dd2. The procedure, abridged: as §1
Another assay has as its system ECU. The method, boiled down: as §1
The subject of the next assay is FAB9. The method, boiled down:
as §1

The test system of the next assay is GB4. The procedure, abridged:
as §1

For the next assay, the system named is HB3. The procedure, abridged: as §1
The subject of another assay is ICS. The procedure, abridged:
as §1

A further assay relates to JCK. The method, boiled down: as §1
The test system of the next assay is CP291. The procedure, abridged:
as §1

Results filed as inconclusive are left out. The source made the active and inactive calls. Calls come from the whole dose curve; as a rule, active = well fitted inhibition curve with a large enough effect; inconclusive = small, poorly fitted or top-dose-only effect; inactive = flat fitted curve, though single readings scatter.
Potency is the fitted concentration of half-maximal effect.

Consider `Nc1nc2c(c(=O)[nH]1)N(C=O)[C@H](CNc1ccc(C(=O)N[C@@H](CCC(=O)O)C(=O)O)cc1)CN2`, for which the Potency result with CP269, in the assay with CP286, with CP297, in the assay with CP305, in the assay with CP315 and in the assay with CP325 was “inactive” each time. Further, the Potency entry in the assay with CP329, with CP335, with DFO2036, in the assay on DIV14, in the assay with DIV17 and in the assay on DIV30 was “inactive” throughout. For the same compound, the Potency entry in the assay on Dd2, in the assay on ECU, with FAB9, with GB4, with HB3 and in the assay on ICS was “inactive” each time. Besides, in the assay on JCK, the Potency result was “inactive”.
For the compound `COc1ccc([C@@H]2CNC(=O)C2)cc1OC1CCCC1`, the Potency entry with CP269, in the assay on CP286, in the assay on CP291, in the assay on CP297, in the assay with CP305 and in the assay on CP315 was “inactive” in each case. For the same compound, the Potency entry in the assay with CP325, with CP329, in the assay with CP335, in the assay on DFO2036, in the assay on DIV14 and with DIV17 was “inactive” in each case. In addition, the Potency result in the assay with DIV30, with Dd2, with ECU, with FAB9, in the assay on GB4 and with HB3 was “inactive” each time. Besides, the Potency entry in the assay on ICS and with JCK was “inactive” in each case.
For the compound `CCC(C(=O)O)C1CCC(C)C(C(C)C(O)C(C)C(=O)C(CC)C2OC3(C=CC(O)[C@@]4(CC[C@](C)(C5CC[C@@](O)(CC)C(C)O5)O4)O3)C(C)CC2C)O1` (some centres not stated), the Potency was 0.675 µM (active) in the assay with CP269; 0.794 µM (active) in the assay with CP286; 0.675 µM (active) in the assay with CP291; 0.757 µM (active) in the assay on CP297; 0.675 µM (active) in the assay on CP305; 0.478 µM (active) in the assay on CP315. In addition, the Potency in the assay on CP325 is 0.849 µM (active); in the assay with CP329, 0.601 µM (active); in the assay on CP335 it was 0.379 µM (active); in the assay with DFO2036, 0.794 µM (active); in the assay with DIV17, 0.601 µM (active); with DIV30, 0.478 µM (active). Moreover, the Potency in the assay with Dd2 is 0.891 µM (active); with ECU, 1.58 µM (active); with FAB9, 2.24 µM (active); in the assay on GB4 it was 0.536 µM (active); in the assay with HB3, 0.891 µM (active); in the assay with ICS, 1 µM (active). Further, in the assay on JCK, the Potency was 4.47 µM (active).
Take `CCCCCCCCCCCC(CC1OC(=O)C1CCCCCC)OC(=O)C(CC(C)C)NC=O` (configuration not stated): the Potency is 1 µM (active) with CP286; 0.675 µM (active) in the assay with CP335; 0.501 µM (active) in the assay on DFO2036; 0.794 µM (active) in the assay with Dd2; 0.398 µM (active) in the assay on ECU; 1.26 µM (active) in the assay with HB3. Besides, the Potency was 1.12 µM (active) with ICS and 1 µM (active) with JCK. Moreover, the Potency entry in the assay on CP315 is “inactive”.
Turning to `COc1ccc2c(c1OC)C(=O)OC2[C@H]1c2c(cc3c(c2OC)OCO3)CCN1C` (some centres not stated), the Potency result in the assay on CP269, in the assay on CP286, in the assay with CP291, in the assay with CP297, with CP305 and in the assay with CP315 was “inactive” throughout. Also, the Potency entry in the assay with CP325, in the assay on CP329, in the assay with CP335, in the assay on DFO2036, in the assay on DIV14 and in the assay with DIV17 was “inactive” in each case. Further, the Potency entry in the assay with DIV30, in the assay with Dd2, in the assay with ECU, in the assay with FAB9, in the assay on GB4 and in the assay on HB3 was “inactive” throughout. In addition, the Potency result in the assay with ICS and in the assay with JCK was “inactive” throughout.
On to `COc1cccc2c1C(=O)c1c(O)c3c(c(O)c1C2=O)C[C@@](O)(C(=O)CO)C[C@@H]3O[C@H]1C[C@H](N)[C@H](OC2CCCCO2)[C@H](C)O1` (some centres not stated), for which the Potency with CP269 was 5.36 µM (active); in the assay with CP286, 2 µM (active); in the assay with CP291, 6.75 µM (active); in the assay on CP297 it was 6.75 µM (active); with CP305 it was 6.01 µM (active); in the assay on CP315, 16.9 µM (active). In addition, the Potency is 7.57 µM (active) with CP325; 6.75 µM (active) in the assay on CP329; 3.01 µM (active) in the assay on CP335; 3.55 µM (active) in the assay with DFO2036; 3.79 µM (active) in the assay on DIV14; 2.39 µM (active) in the assay on DIV17. Besides, the Potency in the assay with DIV30 was 6.75 µM (active); with Dd2, 2 µM (active); in the assay with ECU, 2 µM (active); in the assay with FAB9, 12.6 µM (active); with GB4 it was 4.78 µM (active); in the assay on HB3, 5.01 µM (active). For the same compound, the Potency is 0.708 µM (active) in the assay with ICS and 12.6 µM (active) in the assay with JCK.
As for `OCC(O)C(O)C(O)CO` (configuration not stated), the Potency entry in the assay with CP269, in the assay with CP286, in the assay on CP291, in the assay on CP297, in the assay on CP305 and in the assay with CP315 was “inactive” in each case. The Potency entry with CP325, in the assay on CP329, with CP335, in the assay with DFO2036, with DIV14 and in the assay with DIV17 was “inactive” each time. Besides, the Potency entry with DIV30, in the assay with Dd2, with ECU, in the assay with FAB9, in the assay with GB4 and in the assay on HB3 was “inactive” each time. Further, the Potency entry with ICS and in the assay with JCK was “inactive” each time.
